The source of these data is a collection of fitness landscapes (doi:10.1038/s41467-024-54723-y).

In all, about 18,000 sequences were measured (“TetR repression strength (sort-seq, GFP reporter)”: median about 0.23, highest 2% from about 0.68 on). The list comes from a sample in which the highest values are over-represented; it also holds similar and randomly drawn sequences.

Chain of TetR (class B, Tn10) (P04483 whole entry): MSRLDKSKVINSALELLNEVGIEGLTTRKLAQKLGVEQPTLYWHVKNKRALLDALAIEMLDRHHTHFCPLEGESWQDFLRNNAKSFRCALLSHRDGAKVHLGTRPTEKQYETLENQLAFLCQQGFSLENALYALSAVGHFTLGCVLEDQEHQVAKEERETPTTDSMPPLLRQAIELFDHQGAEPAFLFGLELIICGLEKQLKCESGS

The test concerns the target TetR (class B, Tn10) (UniProt P04483). Put plainly: TetR repression strength (sort-seq, GFP reporter) (relative to tetO2 = 1); higher = stronger repression. Particulars: E. coli. Summed up: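 In LB with 50 µg/mL chloramphenicol, E. coli SIG10-MAX holding a low-copy library with eight randomized operator positions between a constitutive promoter and sfGFP, plus constitutive TetR, grew for 5 h at 37 °C. FACS then sorted 10^6 cells into 13 fluorescence bins for Illumina sequencing of each bin. Repression strength equals the top bin index plus one less the read-weighted mean bin, normalized to the unaltered operator. Values from three independent transformations were averaged when reads were ≥30 in every replicate and the CV was ≤0.5.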
Sequence TCCCCCGTAGTAGGAGAGA showed a TetR repression strength of 0.197.

In turn, TCCCGGACAGTGTGTGAGA gave a TetR repression strength of 0.2.

TCCCTGGTAGTGACAGAGA: the TetR repression strength was 1.03.

Regarding TCCCGCTAAGTTAGGGAGA, the TetR repression strength was found to be 0.286.

Regarding TCCCAGACAGTGCTCGAGA, the TetR repression strength worked out at 0.855.

Take TCCCGTACAGTATAGGAGA: the TetR repression strength was found to be 0.0753.

Sequence TCCCAATCAGTTATCGAGA came in with a TetR repression strength of 0.468.

The sequence TCCCTATCAGTTGAAGAGA showed a TetR repression strength of 0.55.

TCCCGTGCAGTCATTGAGA had a TetR repression strength of 0.276.

Sequence TCCCGGGGAGTCTGGGAGA gave a TetR repression strength of 0.179.

TCCCTTCTAGTTAAGGAGA came in with a TetR repression strength of 0.283.

As for TCCCAGCTAGTGACGGAGA, the TetR repression strength amounted to 0.226.

For TCCCACCGAGTGATCGAGA, the TetR repression strength came out at 0.405.

In turn, TCCCTGCTAGTAGGAGAGA registered a TetR repression strength of 0.415.

Turning to TCCCCATCAGTTCATGAGA, the TetR repression strength was found to be 0.401.

TCCCTTAGAGTCTATGAGA returned a TetR repression strength of 0.159.

On to TCCCGTGTAGTAAGTGAGA, for which the TetR repression strength worked out at 0.313.

TCCCGGCCAGTTCGTGAGA gave a TetR repression strength of 0.197.

TCCCAGTCAGTCCCAGAGA gave a TetR repression strength of 0.365.

Consider TCCCTTTTAGTCTATGAGA, for which the TetR repression strength amounted to 0.858.

As to TCCCTTGCAGTATGAGAGA, the TetR repression strength came to 0.157.

Sequence TCCCGCTGAGTCGGCGAGA had a TetR repression strength of 0.15.

Take TCCCATATAGTTTGGGAGA: the TetR repression strength worked out at 0.175.

TCCCTATCAGTGGAAGAGA: the TetR repression strength amounted to 0.722.

TCCCGCGGAGTTAGGGAGA registered a TetR repression strength of 0.207.

As for TCCCAGGGAGTAGTTGAGA, the TetR repression strength came out at 0.0889.

TCCCGCCGAGTCCCGGAGA had a TetR repression strength of 0.317.

TCCCTGTGAGTGACGGAGA yielded a TetR repression strength of 0.115.

TCCCGTCGAGTAAAGGAGA: the TetR repression strength worked out at 0.22.

For the sequence TCCCTGAGAGTCGAAGAGA, the TetR repression strength came to 1.18.

For the sequence TCCCTTCTAGTCTAAGAGA, the TetR repression strength worked out at 0.306.

Turning to TCCCTGCCAGTCTAGGAGA, the TetR repression strength was 0.415.

In turn, TCCCGAGTAGTTATCGAGA yielded a TetR repression strength of 0.34.

Sequence TCCCGCTGAGTGCCAGAGA showed a TetR repression strength of 0.341.

Take TCCCGTCTAGTTTGTGAGA: the TetR repression strength worked out at 0.784.

TCCCCAAAAGTCATGGAGA gave a TetR repression strength of 0.

Turning to TCCCTCTTAGTAAAAGAGA, the TetR repression strength was 0.342.

With TCCCTTATAGTCGCGGAGA, the TetR repression strength stood at 0.142.

TCCCGATCAGTGATGGAGA: the TetR repression strength was determined as 0.482.

Regarding TCCCTGTGAGTCGTTGAGA, the TetR repression strength was 0.443.

For the sequence TCCCTATAAGTTATTGAGA, the TetR repression strength stood at 0.433.

In turn, TCCCTGGCAGTTAGGGAGA gave a TetR repression strength of 0.365.

Turning to TCCCGCTTAGTGTCAGAGA, the TetR repression strength was 0.634.

For the sequence TCCCTGGCAGTAGGGGAGA, the TetR repression strength worked out at 0.185.

Turning to TCCCTTTCAGTGACTGAGA, the TetR repression strength amounted to 0.435.

TCCCACGAAGTAGGGGAGA displayed a TetR repression strength of 0.104.

TCCCGTTCAGTGATCGAGA registered a TetR repression strength of 0.724.

On to TCCCCTGTAGTGTTTGAGA, for which the TetR repression strength turned out to be 0.396.

TCCCATTAAGTGATCGAGA returned a TetR repression strength of 0.344.

TCCCGTCGAGTGAACGAGA registered a TetR repression strength of 0.242.

Take TCCCTATCAGTAATAGAGA: the TetR repression strength is 0.878.

TCCCCTGGAGTAGGCGAGA yielded a TetR repression strength of 0.0907.

Sequence TCCCTATGAGTTCCAGAGA had a TetR repression strength of 1.01.

As for TCCCTATCAGTGTCTGAGA, the TetR repression strength is 0.556.

For the sequence TCCCTAGAAGTTATGGAGA, the TetR repression strength turned out to be 0.315.

In turn, TCCCGGATAGTATCAGAGA had a TetR repression strength of 0.893.

Consider TCCCTGTCAGTGATTGAGA, for which the TetR repression strength is 0.592.

The sequence TCCCGTTGAGTTTCTGAGA returned a TetR repression strength of 0.744.
